The AC50 is the midpoint of the concentration-response curve, whichever way the signal moves.

The structures appear in SMILES notation. “And” between values parts separate entries of the source, which are not always exact repeats. Equal entries are not always repeated. The source holds several records for some structures; these can differ, active in one and inactive in another. The source made the active and inactive calls. Rule for the calls: active = hit-call score of the fitted dose curve at least 0.9, where 1 is the maximum; inactive = score below 0.9.

A short description of one assay: APR_HepG2_MitoMass_24hr: Apredica 24-hour HepG2 Assay for Mitochondrial Mass (AID 2282912). Particulars: high-content imaging, actives raise or lower the signal. An outline of the steps:
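HepG2 cells exposed 24 hr to 0.39–200 uM compound, 0.5% v/v DMSO, in duplicate. Stained before fixation with 250 nM MitoTracker Red CMXRos for 30 min, then imaged at 20x with Hoechst nuclei. Fitted in both directions against DMSO.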
On to `O=C(O)COc1nc(Cl)c(Cl)cc1Cl`, for which the outcome was inactive.

Consider `CC(C)(C)c1ccc(CSc2cnn(C(C)(C)C)c(=O)c2Cl)cc1`, for which the compound was called inactive.

Consider `COC(=O)C(C)Oc1ccc(Oc2ccc(Cl)cc2Cl)cc1` (stereo not drawn), for which the result was inactive.

`CCOC(=O)C(Cl)Cc1cc(-n2nc(C)n(C(F)F)c2=O)c(F)cc1Cl` (stereo not drawn): the result was inactive.

Consider `CC1=C(C(=O)Nc2ccccc2)SCCO1`, for which the call was inactive.

For `COc1cnc(OC)n2nc(NS(=O)(=O)c3c(OCC(F)F)cccc3C(F)(F)F)nc12`, the compound was called inactive.

Consider `CO/C=C(/C(=O)OC)c1ccccc1Oc1cc(Oc2ccccc2C#N)ncn1`, for which the compound was called inactive.

As for `CCOC(=O)CC(SP(=S)(OC)OC)C(=O)OCC` (stereo not drawn), the call was inactive.

`CC(C)Oc1cc(-n2nc(C(C)(C)C)oc2=O)c(Cl)cc1Cl`: the compound was called inactive.

In the case of `N#CC(CCc1ccc(Cl)cc1)(Cn1cncn1)c1ccccc1` (stereo not drawn), the outcome was inactive.

For the compound `Cc1c(F)c(F)c(COC(=O)C2C(/C=C(\Cl)C(F)(F)F)C2(C)C)c(F)c1F` (stereo not drawn), the compound was classed as inactive.

Turning to `COc1nc(C)nc(NC(=O)NS(=O)(=O)c2ccccc2Cl)n1`, the call was inactive.

Turning to `CCCCNC(=O)n1c(NC(=O)OC)nc2ccccc21`, the compound was classed as inactive.

Take `COC(=O)c1ccccc1C(=O)OC`: the call was inactive.

`COP(=S)(OC)Oc1nc(Cl)c(Cl)cc1Cl`: the result was inactive.

As for `Cc1cc(Cl)ccc1OCC(=O)O`, the compound was called inactive.

As to `CON(C)C(=O)Nc1ccc(Cl)c(Cl)c1`, the compound was called inactive.

In the case of `COc1ccc(C(c2ccc(OC)cc2)C(Cl)(Cl)Cl)cc1`, the outcome was inactive.

In the case of `CCNc1nc(Cl)nc(NCC)n1`, the compound was called inactive.

For the compound `CCCN(CCC)c1c([N+](=O)[O-])cc(S(N)(=O)=O)cc1[N+](=O)[O-]`, the AC50 is 164 µM (active) and 113 µM (active); the outcome was inactive.

Consider `CC(Oc1ccc(Cl)cc1Cl)C(=O)O` (stereo not drawn), for which the compound was classed as inactive.

For `CN(C)C(=S)SSC(=S)N(C)C`, the compound was classed as inactive.

`CCON=C(CC)C1=C(O)CC(c2c(C)cc(C)cc2C)CC1=O` (stereo not drawn): the outcome was inactive.

For `CS/C(C)=N/OC(=O)N(C)SN(C)C(=O)O/N=C(\C)SC`, the compound was called inactive.

Consider `CCCCNC(=O)OCC#CI`, for which the outcome was inactive.

As to `C=CCC1=C(C)[C@@H](OC(=O)[C@@H]2[C@@H](C=C(C)C)C2(C)C)CC1=O`, the result was inactive.

The next assay in a line: APR_HepG2_p53Act_24hr: Apredica 24-hour HepG2 Assay for p53 Activation (AID 2282913).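 Note: p53 protein immunofluorescence averaged per cell in HepG2 with Hoechst nuclei.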 Particulars: high-content imaging, actives raise or lower the signal. An outline of the steps: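 HepG2 cells exposed 24 h to compounds at 0.39–200 uM in duplicate, 0.5% v/v DMSO final; fixed, permeabilized, stained with anti-p53 antibody and Hoechst 33342; fluorescence imaging; bidirectional curve fit versus DMSO.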
`O=C(O)COc1nc(Cl)c(Cl)cc1Cl`: the call was inactive.

`CC(C)(C)c1ccc(CSc2cnn(C(C)(C)C)c(=O)c2Cl)cc1`: the call was inactive.

Turning to `COC(=O)C(C)Oc1ccc(Oc2ccc(Cl)cc2Cl)cc1` (stereo not drawn), the compound was classed as inactive.

Turning to `CCOC(=O)C(Cl)Cc1cc(-n2nc(C)n(C(F)F)c2=O)c(F)cc1Cl` (stereo not drawn), the outcome was inactive.

For `CC1=C(C(=O)Nc2ccccc2)SCCO1`, the result was inactive.

In the case of `COc1cnc(OC)n2nc(NS(=O)(=O)c3c(OCC(F)F)cccc3C(F)(F)F)nc12`, the call was inactive.

Regarding `CO/C=C(/C(=O)OC)c1ccccc1Oc1cc(Oc2ccccc2C#N)ncn1`, the AC50 is 110 µM (active) and the compound was classed as inactive.

`CCOC(=O)CC(SP(=S)(OC)OC)C(=O)OCC` (stereo not drawn): the compound was called inactive.

In the case of `CC(C)Oc1cc(-n2nc(C(C)(C)C)oc2=O)c(Cl)cc1Cl`, the result was inactive.

In the case of `N#CC(CCc1ccc(Cl)cc1)(Cn1cncn1)c1ccccc1` (stereo not drawn), the AC50 was 103 µM (active).

Turning to `Cc1c(F)c(F)c(COC(=O)C2C(/C=C(\Cl)C(F)(F)F)C2(C)C)c(F)c1F` (stereo not drawn), the result was inactive.

Consider `COc1nc(C)nc(NC(=O)NS(=O)(=O)c2ccccc2Cl)n1`, for which the compound was called inactive.

`CCCCNC(=O)n1c(NC(=O)OC)nc2ccccc21`: the result was inactive.

`COC(=O)c1ccccc1C(=O)OC`: the compound was classed as inactive.

For `COP(=S)(OC)Oc1nc(Cl)c(Cl)cc1Cl`, the outcome was inactive.

With `Cc1cc(Cl)ccc1OCC(=O)O`, the compound was classed as inactive.

On to `CON(C)C(=O)Nc1ccc(Cl)c(Cl)c1`, for which the compound was classed as inactive.

With `COc1ccc(C(c2ccc(OC)cc2)C(Cl)(Cl)Cl)cc1`, the outcome was inactive.

`CCNc1nc(Cl)nc(NCC)n1`: the compound was called inactive.

As to `CC(Oc1ccc(Cl)cc1Cl)C(=O)O` (stereo not drawn), the compound was classed as inactive.

With `CN(C)C(=S)SSC(=S)N(C)C`, the result was inactive.

As for `CCON=C(CC)C1=C(O)CC(c2c(C)cc(C)cc2C)CC1=O` (stereo not drawn), the compound was classed as inactive.

In the case of `CS/C(C)=N/OC(=O)N(C)SN(C)C(=O)O/N=C(\C)SC`, the call was inactive.

Consider `CCCCNC(=O)OCC#CI`, for which the outcome was inactive.

With `C=CCC1=C(C)[C@@H](OC(=O)[C@@H]2[C@@H](C=C(C)C)C2(C)C)CC1=O`, the outcome was inactive.

The next assay in a line: APR_HepG2_CellCycleArrest_72hr: Apredica 72-hour HepG2 Assay for Cell Cycle Arrest (AID 2282914). Particulars: high-content imaging, actives raise or lower the signal. An outline of the steps: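 HepG2 cells exposed 72 h in duplicate to 0.39–200 uM compound, 0.5% DMSO final. Formaldehyde-fixed, Hoechst 33342-stained nuclei imaged at 20x, six fields per well; DNA content per valid cell quantified by cell-cycle image analysis, bidirectional fit versus DMSO.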
Consider `COC(=O)C(C)Oc1ccc(Oc2ccc(Cl)cc2Cl)cc1` (stereo not drawn), for which the call was inactive.

On to `CCOC(=O)CC(SP(=S)(OC)OC)C(=O)OCC` (stereo not drawn), for which the call was inactive.

On to `CC(C)Oc1cc(-n2nc(C(C)(C)C)oc2=O)c(Cl)cc1Cl`, for which the compound was called inactive.

For the compound `N#CC(CCc1ccc(Cl)cc1)(Cn1cncn1)c1ccccc1` (stereo not drawn), the compound was called inactive.

In the case of `Cc1c(F)c(F)c(COC(=O)C2C(/C=C(\Cl)C(F)(F)F)C2(C)C)c(F)c1F` (stereo not drawn), the outcome was inactive.

Take `COC(=O)c1ccccc1C(=O)OC`: the call was inactive.

Turning to `COP(=S)(OC)Oc1nc(Cl)c(Cl)cc1Cl`, the compound was classed as inactive.

`CC(Oc1ccc(Cl)cc1Cl)C(=O)O` (stereo not drawn): the compound was classed as inactive.

In the case of `CS/C(C)=N/OC(=O)N(C)SN(C)C(=O)O/N=C(\C)SC`, the result was inactive.

As for `C=CCC1=C(C)[C@@H](OC(=O)[C@@H]2[C@@H](C=C(C)C)C2(C)C)CC1=O`, the call was inactive.
